Measured values as given in PubChem BioAssay AID1851 (National Center for Advancing Translational Sciences (NCATS), 2009).
Several values for one entry are separate records, joined by “and”; a condition that tells them apart may be missing. Equal entries are not always repeated. The campaign covered roughly 16,000 compounds. About 2,600 (16%) were called active. Not shown: some 20% with an inconclusive outcome. Calls follow the shape of the dose curve; as a rule, active = well fitted curve in the direction sought with a large enough effect; inconclusive = small, poorly fitted or top-dose-only effect, or effect the other way; inactive = no such curve, though single readings can be large or run the other way. Only a sample is shown. More than one record can exist for a structure, and the calls need not agree.

Molecular target: Cytochrome P450 2D6 (Homo sapiens) (UniProt P10635)
Sequence (P10635 whole entry, looked up): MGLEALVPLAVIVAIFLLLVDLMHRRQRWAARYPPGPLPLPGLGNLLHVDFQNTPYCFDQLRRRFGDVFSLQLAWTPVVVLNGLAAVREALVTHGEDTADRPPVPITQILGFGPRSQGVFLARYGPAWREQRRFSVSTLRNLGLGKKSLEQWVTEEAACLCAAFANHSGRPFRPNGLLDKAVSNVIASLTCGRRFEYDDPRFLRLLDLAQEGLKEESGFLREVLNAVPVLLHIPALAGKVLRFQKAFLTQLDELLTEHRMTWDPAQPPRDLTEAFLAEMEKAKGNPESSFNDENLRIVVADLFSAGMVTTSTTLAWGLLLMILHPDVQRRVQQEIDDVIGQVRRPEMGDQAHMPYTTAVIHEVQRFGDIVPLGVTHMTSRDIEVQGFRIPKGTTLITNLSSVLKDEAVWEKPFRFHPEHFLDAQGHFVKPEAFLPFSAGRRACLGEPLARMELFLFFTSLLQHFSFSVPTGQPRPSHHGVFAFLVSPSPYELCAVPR
Assay: Cytochrome panel assay with activity outcomes
Conditions: recombinant CYP, pro-luciferin dealkylation, luminescence, p450-cyp2d6; series mostly up to 57.1 µM
% is scaled to controls: 0 for no effect and ±100 for the full control effect.

**Q.** How did the AC50 turn out when `CCNc1ncc2nc(-c3ccc(Cl)cc3)c(=O)n(C3CC3)c2n1` was run?
**A.** inactive

**Q.** With `CCNc1ncc2nc(CCc3ccccc3)c(=O)n(CCOC)c2n1` as the molecule, how does the AC50 read?
**A.** 0.398 µM (active)

**Q.** How did the AC50 turn out when `COC(=O)[C@@]1(Cc2ccc(F)cc2)[C@@H]2[C@@H](CC(=O)[C@H]2CC(=O)C(=O)N2CCCC2)CN1C(=O)c1ccccc1` was run?
**A.** inactive

**Q.** With `O[C@H](CNc1ccccn1)c1ccccc1` as the molecule, how does the AC50 read?
**A.** 1.58 µM (active)

**Q.** `O=C(C1CCN(S(=O)(=O)c2cccc3nsnc23)CC1)N1CCCc2ccccc21` was tested. Which AC50 did it give?
**A.** inactive

**Q.** With `CC(=O)Nc1ccc(S(=O)(=O)NCC2CCC(C(=O)N3CCN(c4ccccn4)CC3)CC2)cc1` (configuration not stated) as the molecule, how does the AC50 read?
**A.** inactive

**Q.** For `C=CCSC[C@@H]1Nc2cc(Cl)c(S(N)(=O)=O)cc2S(=O)(=O)N1`, which activity, negative = inhibition is on record?
**A.** -3.49% [at 25.6 µM] (inactive)

**Q.** `O=C(c1ccccc1)c1ccc(OCCn2cnc3ccccc3c2=O)cc1` was tested. Which AC50 did it give?
**A.** inactive

**Q.** With `CN(Cc1ccco1)c1ccnc(-c2ccoc2)n1` as the molecule, how does the AC50 read?
**A.** inactive

**Q.** With `Cc1ccn2c(NC(=O)c3ccccc3)c(-c3cccs3)nc2c1` as the molecule, how does the AC50 read?
**A.** inactive

**Q.** How did the activity, negative = inhibition turn out when `CN(C)Cc1ccc(O)c(CN(C)C)n1` was run?
**A.** 2.9% [at 11.4 µM] (inactive)

**Q.** `CCN1CCC[C@H]1CNC(=O)c1cc(S(N)(=O)=O)ccc1OC` was tested. Which activity, negative = inhibition did it give?
**A.** -18.3% [at 25.6 µM] (inactive)

**Q.** With `CCNc1ncc2nc(-c3cc(F)cc(F)c3)c(=O)n(C[C@H]3CCCO3)c2n1` as the molecule, how does the AC50 read?
**A.** 0.158 µM (active)

**Q.** How did the AC50 turn out when `COc1ccc(NC(=O)c2cc(S(=O)(=O)N3CCS(=O)(=O)CC3)ccc2Cl)cc1` was run?
**A.** inactive

**Q.** How did the AC50 turn out when `CCc1nnc(NC(=O)C2CCN(C(=O)NC3CCCCC3)CC2)s1` was run?
**A.** inactive

**Q.** `Cc1ccc(Oc2ncc(CN3CCOCC3)s2)cc1` was tested. Which AC50 did it give?
**A.** inactive

**Q.** For `O=C(Nc1nnc(SCc2ccc(Cl)cc2Cl)s1)C1COc2ccccc2O1` (configuration not stated), which AC50 is on record?
**A.** inactive

**Q.** How did the AC50 turn out when `CC(C)NC(=O)COC(=O)c1cc(=O)[nH]c2ccccc12` was run?
**A.** inactive

**Q.** `O=S(=O)(c1cnccc1N1CCN(CCO)CC1)N1CCCC1` was tested. Which activity, negative = inhibition did it give?
**A.** 10% [at 11.4 µM] (inactive)

**Q.** How did the AC50 turn out when `Cc1cccc(NC(=O)CSc2nnnn2C)n1` was run?
**A.** inactive

**Q.** How did the AC50 turn out when `COC(=O)c1cc2n(n1)CCN(Cc1ccccc1F)C2=O` was run?
**A.** inactive

**Q.** Which AC50 does the source give for `CC(=O)C1=C(NC(=O)c2ccc(F)cc2)CC2C1C2(C)C` (configuration not stated) here?
**A.** inactive

**Q.** With `Clc1ccc(COC(Cn2ccnc2)c2ccc(Cl)cc2Cl)c(Cl)c1` (configuration not stated) as the molecule, how does the AC50 read?
**A.** 1 µM (active)

**Q.** For `CC(C)COC[C@H](CN(Cc1ccccc1)c1ccccc1)N1CCCC1`, which AC50 is on record?
**A.** inactive and 15.8 nM (active)

**Q.** Which AC50 does the source give for `O=c1c(Cl)c(N2CCN(S(=O)(=O)c3ccc(F)cc3)CC2)cnn1-c1cccc(Cl)c1` here?
**A.** inactive

**Q.** For `CC(C)(C)c1ccc(C(=O)N2CCC(C(=O)NCCC3=CCCCC3)CC2)cc1`, which AC50 is on record?
**A.** 22.4 µM (active)

**Q.** For `CCOc1cc2[nH]c(=O)n(CCC(=O)NCc3ccc(OC)cc3)c(=O)c2cc1OCC`, which AC50 is on record?
**A.** inactive

**Q.** Which AC50 does the source give for `O=C1NC(=S)N/C1=C/c1cccc([N+](=O)[O-])c1O` here?
**A.** inactive

**Q.** For `Nc1nc2c(c(=O)[nH]1)N(C=O)[C@H](CNc1ccc(C(=O)N[C@@H](CCC(=O)O)C(=O)O)cc1)CN2`, which activity, negative = inhibition is on record?
**A.** 2.81% [at 25.6 µM] (inactive)

**Q.** Which AC50 does the source give for `S=C(S)O[C@@H]1C[C@@H]2C[C@H]1[C@@H]1CCC[C@H]21` here?
**A.** inactive

**Q.** `O=C(CSCc1cccc(Cl)c1)NCc1ccc2c(c1)OCO2` was tested. Which AC50 did it give?
**A.** 1 µM (active)

**Q.** With `CC(=O)c1cc2c(cc1NC(=O)c1c(-c3ccccc3)noc1C)OCO2` as the molecule, how does the AC50 read?
**A.** inactive

**Q.** Which AC50 does the source give for `c1cnc(Nc2nc(-c3ccc4ccccc4c3)cs2)nc1` here?
**A.** inactive

**Q.** With `COc1ccc([N+](=O)[O-])cc1NC1C2CC3CC(C2)CC1C3` (configuration not stated) as the molecule, how does the AC50 read?
**A.** inactive

**Q.** `O=[N+]([O-])c1cccnc1N1CCOCC1` was tested. Which AC50 did it give?
**A.** inactive

**Q.** How did the AC50 turn out when `Cc1nc2ncnn2c(C)c1CCC(=O)NCc1ccco1` was run?
**A.** inactive

**Q.** With `Clc1ccc(C2=C3CCCCn4c(-c5ccccc5)c[n+](c43)C2)cc1` as the molecule, how does the AC50 read?
**A.** 1 µM (active)

**Q.** `Cc1nn(-c2ccc(Cl)cc2)c2sc(C(=O)c3c(N)n(C)c(=O)n(C)c3=O)cc12` was tested. Which AC50 did it give?
**A.** inactive

**Q.** How did the AC50 turn out when `CC(=O)OC[C@@H]1O[C@H](C/C=N\O[C@@H]2O[C@H](COC(C)=O)[C@@H](OC(C)=O)[C@H](OC(C)=O)[C@H]2OC(C)=O)C=C[C@@H]1OC(C)=O` was run?
**A.** 3.98 µM (active)

**Q.** `COc1cc(OC)c(C#N)c(S(=O)(=O)Cc2ccccc2)c1` was tested. Which AC50 did it give?
**A.** inactive

**Q.** With `CC(=O)/C=C/c1ccc2ccccc2n1` as the molecule, how does the AC50 read?
**A.** inactive

**Q.** Which AC50 does the source give for `CNC(=O)Oc1ccc2c(c1)[C@@]1(C)CCN(C)[C@@H]1N2C` here?
**A.** 1.26 µM (active) and 631 nM (active)

**Q.** For `O=S(=O)(c1cccc(-c2nnc(-c3ccc(Br)cc3)o2)c1)N1CCCCCC1`, which AC50 is on record?
**A.** inactive

**Q.** How did the AC50 turn out when `OC(CCN1CCCCC1)(c1ccccc1)c1ccccc1` was run?
**A.** 5.01 µM (active)

**Q.** `C=CCn1c(SCc2ccccc2)nc2scc(-c3ccc(C)o3)c2c1=O` was tested. Which AC50 did it give?
**A.** inactive

**Q.** `CCN(CC)C(=O)CSc1nnc(-c2cc3ccccc3cc2O)n1CC` was tested. Which AC50 did it give?
**A.** inactive

**Q.** Which AC50 does the source give for `CCc1ccc(N2CC(C)Cn3c2nc2c3c(=O)n(CCN3CCOCC3)c(=O)n2C)cc1` (configuration not stated) here?
**A.** inactive

**Q.** `Cc1cc(OCC(F)(F)C(F)(F)C(F)(F)C(F)(F)C(F)(F)C(F)F)nc(N)n1` was tested. Which AC50 did it give?
**A.** inactive

**Q.** How did the AC50 turn out when `CCC(=O)OCc1c(C(F)(F)F)nn(C)c1Sc1ccc(F)cc1` was run?
**A.** inactive

**Q.** How did the AC50 turn out when `COc1ccccc1NC(=O)c1nn(-c2cccc(C(F)(F)F)c2)ccc1=O` was run?
**A.** inactive

**Q.** For `O=C(CN1C(=O)NC2(CCCC2)C1=O)NCCC1=CCCCC1`, which AC50 is on record?
**A.** inactive

**Q.** `Cc1cc(C)n2nc(SCc3cc(=O)oc4ccc5ccccc5c34)nc2n1` was tested. Which AC50 did it give?
**A.** inactive

**Q.** For `FC(F)(F)c1ccccc1-c1cncnc1NCc1cccs1`, which AC50 is on record?
**A.** 15.8 µM (active)

**Q.** With `Nc1c(S(N)(=O)=O)cc(S(N)(=O)=O)cc1S(N)(=O)=O` as the molecule, how does the activity, negative = inhibition read?
**A.** 18.8% [at 11.4 µM] (inactive)

**Q.** `COCCNc1nc(-c2c(C)noc2C)nc2ccccc12` was tested. Which AC50 did it give?
**A.** inactive

**Q.** For `Cc1ccc(C(=O)NC(=S)Nc2ccc3c(c2)OCCO3)c(C)c1`, which AC50 is on record?
**A.** inactive

**Q.** With `O=C(Nc1nccs1)C1Cc2ccccc2CN1S(=O)(=O)c1ccc(F)cc1` (configuration not stated) as the molecule, how does the AC50 read?
**A.** 12.6 µM (active)

**Q.** How did the AC50 turn out when `NCCCCCC(=O)O` was run?
**A.** inactive

**Q.** With `C[N+](C)([O-])CCC=C1c2ccccc2CCc2ccccc21` as the molecule, how does the activity, negative = inhibition read?
**A.** -5.43% [at 11.4 µM] (inactive)

**Q.** With `Cc1cc(C)c(S(C)(=O)=O)c(Oc2ccc(C(C)(C)C)cc2)n1` as the molecule, how does the AC50 read?
**A.** inactive

**Q.** `CC(C)(SCc1ccccc1)[C@H](N)C(=O)O` was tested. Which activity, negative = inhibition did it give?
**A.** 1.44% [at 11.4 µM] (inactive)

**Q.** How did the AC50 turn out when `Cc1c(CC(C)(C)C(=O)O)n(Cc2ccc(Cl)cc2)c2ccc(F)cc12` was run?
**A.** inactive
